According to PubChem BioAssay (NCI):
About 79,000 compounds went through this panel and 15% of them were active in at least one assay; those are over-represented in the sample as a whole. Activity calls are given as the source filed them. Cut-off read from the data, not from the text of the source: active = growth inhibition above about 70%; inactive = the rest.

Columns and labels:
[1] = NCI Yeast Anticancer Drug Screen. Data for the rad52 strain (AID 147);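 note: 0% = growth of vehicle-treated control cultures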; details: S. cerevisiae rad52 mutant growth inhibition, hits give high values
How it was run: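 The repair-mutant yeast strain was incubated with compounds, then growth was read and inhibition derived relative to vehicle.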

[2] = NCI Yeast Anticancer Drug Screen. Data for the wt1 strain (AID 149);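 note: 0% = growth of vehicle-treated wt1 cultures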; details: S. cerevisiae wt1 strain (SPY 50644) growth inhibition, hits give high values
How it was run: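 Yeast wt1 strain exposed to compounds; growth inhibition measured relative to vehicle-treated controls.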

[3] = NCI Yeast Anticancer Drug Screen. Data for the rad50EPP+ strain (AID 151);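 note: 0% = growth of vehicle-treated control cultures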; details: S. cerevisiae rad50 mutant strain, hits give high values
How it was run: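 Vehicle-normalised growth inhibition; rad50EPP+ yeast strain, altered in DNA damage repair, compound-treated.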

[4] = NCI Yeast Anticancer Drug Screen. Data for the mgt1 strain (AID 153); details: S. cerevisiae mgt1 mutant growth inhibition, hits give high values
How it was run: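 Vehicle-normalized growth inhibition is determined in mgt1 yeast, a strain selected for a defined alteration in DNA repair or cell cycle control.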

[5] = NCI Yeast Anticancer Drug Screen. Data for the rad50 strain (AID 155);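 note: 0% = growth of vehicle-only cultures of the same strain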; details: S. cerevisiae rad50 strain growth inhibition, hits give high values
How it was run: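 Yeast carrying a defined DNA repair defect were exposed to test compounds, and growth was compared with vehicle-treated controls to give percent inhibition.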

[6] = NCI Yeast Anticancer Drug Screen. Data for the mec2-1 strain (AID 157); details: S. cerevisiae mec2-1 strain, hits give high values
How it was run: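 Mutant yeast (mec2-1) grown with compound; growth inhibition relative to vehicle control reported.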

[7] = NCI Yeast Anticancer Drug Screen. Data for the rad14 strain (AID 159);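 note: 0% = growth of vehicle-treated control cultures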; details: S. cerevisiae rad14 strain growth inhibition, hits give high values
How it was run: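 Yeast cells carrying a defined DNA-repair defect were exposed to compounds, and growth inhibition was calculated relative to vehicle-treated control cultures.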

[8] = NCI Yeast Anticancer Drug Screen. Data for the sgs1 mgt1 strain (AID 161);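 note: 0% = growth of cultures given vehicle only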; details: S. cerevisiae sgs1 mgt1 strain, hits give high values
How it was run: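 Growth of a repair-deficient yeast mutant was monitored after compound treatment and expressed as inhibition relative to vehicle-treated cultures.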

[9] = NCI Yeast Anticancer Drug Screen. Data for the CLN2oe strain (AID 163);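 note: 0% = growth of vehicle-only control cultures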; details: S. cerevisiae CLN2oe strain, hits give high values
How it was run: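 Compounds are applied to yeast harbouring a defined cell-cycle control change; reduced growth compared with vehicle-treated controls gives the value.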

[10] = NCI Yeast Anticancer Drug Screen. Data for the cln2 rad14 strain (AID 165);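 note: 0% = growth equal to vehicle treated cultures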; details: S. cerevisiae cln2 rad14 strain, hits give high values
How it was run: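 Readout is yeast growth inhibition versus vehicle-treated controls, using a strain with cln2 and rad14 alterations exposed to compound.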

[11] = NCI Yeast Anticancer Drug Screen. Data for the bub3 strain (AID 167); details: S. cerevisiae bub3 mutant strain, hits give high values
How it was run: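 Compounds were applied to a genetically altered yeast strain carrying a cell-cycle control defect. Growth inhibition was scored against vehicle-treated controls.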

[12] = NCI Yeast Anticancer Drug Screen. Data for the wt2 strain (AID 169);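 note: 0% = growth of vehicle-treated yeast cultures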; details: S. cerevisiae wt2 strain growth inhibition, hits give high values
How it was run: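 Against vehicle-treated controls, the growth of yeast exposed to each compound was compared, and the inhibition was recorded.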

[13] = NCI Yeast Anticancer Drug Screen. Data for the mlh1 strain (AID 171);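 note: 0% = growth of vehicle-treated control cultures of the same strain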; details: S. cerevisiae mlh1 strain growth inhibition, hits give high values
How it was run: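 Measured: yeast growth. Reference: vehicle-treated controls. Organism: strain with a defined alteration affecting DNA damage repair or cell cycle control, treated with compound.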

[14] = NCI Yeast Anticancer Drug Screen. Data for the sgs1 strain (AID 173);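 note: 0% = growth of vehicle-only control cultures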; details: S. cerevisiae sgs1 mutant, hits give high values
How it was run: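 Each compound was added to cultures of the altered yeast strain. Growth was recorded, and inhibition was derived by comparison with vehicle controls.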

[15] = NCI Yeast Anticancer Drug Screen. Data for the mlh1 rad18 strain (AID 175); details: S. cerevisiae mlh1 rad18 strain growth inhibition, hits give high values
How it was run: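 Genetically defined yeast (DNA repair-deficient) exposed to compounds; growth inhibition determined relative to vehicle.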

[16] = NCI Yeast Anticancer Drug Screen. Data for the rad18 strain (AID 177); details: S. cerevisiae rad18 mutant growth inhibition, hits give high values
How it was run: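 Vehicle-treated cultures served as the baseline for scoring compound-induced growth inhibition in DNA-repair-mutant yeast.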

[17] = at 5.0 µM (retest, dose inferred, filed as 0.5)
[18] = at 50.0 µM (retest, dose inferred, filed as 5.0)

Measured: growth inhibition

COc1cc(/C=N/Nc2nnc3c4ccccc4c4ncccc4c3n2)cc(OC)c1OC
active: [1]; at 11.0 µM 81% | [1]; at 33.0 µM 74% | [1]; at 100.0 µM 89% | [3]; at 33.0 µM 80% | [3]; at 100.0 µM 84% | [5]; at 33.0 µM 81% | [5]; at 50.0 µM 93% | [5]; at 100.0 µM 86%
inactive: [1]; at 1.2 µM 40% | [1]; at 3.7 µM 51% | [2]; at 1.2 µM -22% | [2]; at 3.7 µM -1% | [2]; at 11.0 µM -1% | [2]; at 33.0 µM 4% | [2]; at 100.0 µM 9% | [3]; at 1.2 µM 20% | [3]; at 3.7 µM 36% | [3]; at 11.0 µM 58% | [4]; at 1.2 µM 0% | [4]; at 3.7 µM 1% | [4]; at 11.0 µM 3% | [4]; at 33.0 µM 5% | [4]; at 100.0 µM 6% | [5]; at 1.2 µM 18% | [5]; at 3.7 µM 36% | [5]; [17] 4% | [5]; at 11.0 µM 66% | [5]; [18] 62% | [6]; at 1.2 µM 15% | [6]; at 3.7 µM 1% | [6]; [17] -2% | [6]; at 11.0 µM 3% | [6]; at 33.0 µM 9% | [6]; [18] -5% | [6]; at 50.0 µM 22.1% | [6]; at 100.0 µM 11% | [7]; at 1.2 µM -1% | [7]; at 3.7 µM 2% | [7]; at 11.0 µM 5% | [7]; at 33.0 µM 8% | [7]; at 100.0 µM 14% | [8]; [17] -5% | [8]; [18] -2% | [8]; at 50.0 µM 34% | [9]; at 1.2 µM -8% | [9]; at 3.7 µM -2% | [9]; at 11.0 µM -2% | [9]; at 33.0 µM -3% | [9]; at 100.0 µM 1% | [10]; [17] -7% | [10]; [18] -6% | [10]; at 50.0 µM 47.8% | [11]; at 1.2 µM -1% | [11]; at 3.7 µM -1% | [11]; [17] 1% | [11]; at 11.0 µM -4% | [11]; at 33.0 µM -11% | [11]; [18] -16% | [11]; at 50.0 µM 6.55% | [11]; at 100.0 µM -8% | [12]; at 1.2 µM -5% | [12]; at 3.7 µM -1% | [12]; at 11.0 µM -2% | [12]; at 33.0 µM -3% | [12]; at 100.0 µM -4% | [13]; at 1.2 µM -1% | [13]; at 3.7 µM 0% | [13]; at 11.0 µM -2% | [13]; at 33.0 µM 3% | [13]; at 100.0 µM 6% | [14]; at 1.2 µM 2% | [14]; at 3.7 µM 5% | [14]; at 11.0 µM 4% | [14]; at 33.0 µM 9% | [14]; at 100.0 µM 10% | [15]; [17] -25% | [15]; [18] -8% | [15]; at 50.0 µM 55.6% | [16]; at 1.2 µM 11% | [16]; at 3.7 µM 8% | [16]; at 11.0 µM 21% | [16]; at 33.0 µM 29% | [16]; at 100.0 µM 30%
